Publication PMC4336329 (PLoS ONE, 2015)
Screen size: about 310,000 compounds; about 14,000 (4.5%) showed an effect of 50% or more. Effects have a minus sign here. The list comes from a sample in which strong results are over-represented; it also holds similar structures and randomly drawn compounds.
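Further: peak tail current of the secondary pulse compared with the same well before compound.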

These compounds were tested against human ether-à-go-go-related gene (hERG) potassium channel (human, UniProt Q12809) (assay: primary screen, population patch clamp on CHO cells stably expressing hERG; higher = less effect of the substance).
human ether-à-go-go-related gene (hERG) potassium channel, sequence (Q12809 whole entry, looked up): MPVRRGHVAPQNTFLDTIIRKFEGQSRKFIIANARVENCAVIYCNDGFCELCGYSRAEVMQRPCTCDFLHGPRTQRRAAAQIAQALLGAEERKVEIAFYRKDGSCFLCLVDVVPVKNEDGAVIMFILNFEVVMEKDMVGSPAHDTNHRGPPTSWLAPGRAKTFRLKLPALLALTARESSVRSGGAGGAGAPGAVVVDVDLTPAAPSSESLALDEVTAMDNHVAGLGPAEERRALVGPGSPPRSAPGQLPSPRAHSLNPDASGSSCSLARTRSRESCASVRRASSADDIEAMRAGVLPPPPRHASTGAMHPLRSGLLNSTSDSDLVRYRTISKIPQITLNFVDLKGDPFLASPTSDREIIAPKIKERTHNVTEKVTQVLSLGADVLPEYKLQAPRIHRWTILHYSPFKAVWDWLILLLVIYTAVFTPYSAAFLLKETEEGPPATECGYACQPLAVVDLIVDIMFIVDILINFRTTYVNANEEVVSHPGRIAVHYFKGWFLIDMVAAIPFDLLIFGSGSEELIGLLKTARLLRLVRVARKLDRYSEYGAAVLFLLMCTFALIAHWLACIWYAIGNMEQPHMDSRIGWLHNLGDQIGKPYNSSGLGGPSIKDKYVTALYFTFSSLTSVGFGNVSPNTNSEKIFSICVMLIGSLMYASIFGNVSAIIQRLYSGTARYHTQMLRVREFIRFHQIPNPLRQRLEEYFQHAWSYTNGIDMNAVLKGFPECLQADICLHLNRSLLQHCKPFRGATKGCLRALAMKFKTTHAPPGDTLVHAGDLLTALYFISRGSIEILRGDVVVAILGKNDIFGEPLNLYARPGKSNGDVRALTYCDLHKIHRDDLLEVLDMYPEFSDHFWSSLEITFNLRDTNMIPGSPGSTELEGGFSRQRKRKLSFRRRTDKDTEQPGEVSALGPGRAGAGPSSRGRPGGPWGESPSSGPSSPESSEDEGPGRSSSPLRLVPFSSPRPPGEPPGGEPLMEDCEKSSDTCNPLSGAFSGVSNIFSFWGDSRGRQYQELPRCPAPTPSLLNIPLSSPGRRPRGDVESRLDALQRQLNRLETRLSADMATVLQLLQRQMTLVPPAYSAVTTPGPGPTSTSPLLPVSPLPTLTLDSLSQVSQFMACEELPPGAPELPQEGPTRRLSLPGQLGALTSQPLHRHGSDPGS
With `Cl.Clc1ccccc1CSC1=NCCCN1` the “hERG current change (%, negative = inhibition) at 10uM” value was 0.0434%.
For `CCn1c(SCC(=O)Nc2ccc(C)cc2)nc2nc3c(cc2c1=O)CCCC3`, the “hERG current change (%, negative = inhibition) at 10uM” value was -43.6%.
`COc1ccc(CCNC(=O)c2coc3ccccc3c2=O)cc1OC` was tested, and the “hERG current change (%, negative = inhibition) at 10uM” value was -4.09%.
In the case of `CCOC(=O)c1c(-c2ccccc2)cn2c(C)cc(C)nc12`, the “hERG current change (%, negative = inhibition) at 10uM” value is reported as -22.9%.
For `O=C(NCc1ccco1)/C(=C/C=C/c1ccccc1)NC(=O)c1ccco1`, the “hERG current change (%, negative = inhibition) at 10uM” value was -36.4%.
For `COC(=O)c1ccc(CSc2ccc3nnc(-c4cccc(F)c4)n3n2)o1`, the “hERG current change (%, negative = inhibition) at 10uM” value was -62%.
In the case of `S=C(c1ccccc1)N(c1ccccc1)c1ccccc1`, the “hERG current change (%, negative = inhibition) at 10uM” value is reported as 7.21%.
With `Cc1ccc(S(=O)(=O)NCCSCc2ccco2)cc1` the “hERG current change (%, negative = inhibition) at 10uM” value was -4.42%.
In the case of `O=C(Nc1ccc(F)cc1)C1CCN(c2ncnc3c2nc2n3CCCCC2)CC1`, the “hERG current change (%, negative = inhibition) at 10uM” value is reported as -7.35%.
For `CCCCc1c(C)nc2ccccc2c1SCCC(=O)O`, the “hERG current change (%, negative = inhibition) at 10uM” value was 14.8%.
`CCCc1cc(=O)[nH]c(SCC(=O)N(CC)C2CCS(=O)(=O)C2)n1` (centres unmarked) was tested, and the “hERG current change (%, negative = inhibition) at 10uM” value was 13.2%.
In the case of `COC(=O)c1cc2c(ccn2-c2ccc(F)cc2)n1Cc1cccc(OC)c1`, the “hERG current change (%, negative = inhibition) at 10uM” value is reported as 0.0373%.
`CCCCC[C@H]1CN(C2CCCCC2)C(=O)[C@@H]1CC(=O)NCc1ccccc1` was tested, and the “hERG current change (%, negative = inhibition) at 10uM” value was -67.7%.
`NS(=O)(=O)c1ccc(CCNCC(=O)NC2CC2)cc1` was tested, and the “hERG current change (%, negative = inhibition) at 10uM” value was -64.1%.
For `CC1CCC/C(=N\NC(=S)Nc2ccccc2)C1` (centres unmarked), the “hERG current change (%, negative = inhibition) at 10uM” value was 7.36%.
With `Cc1cccc(NC(=O)COc2cccc3c2CCN(Cc2ccccc2)C3=O)c1C` the “hERG current change (%, negative = inhibition) at 10uM” value was -5.8%.
`COc1ccc(CN2CCCC(C(=O)c3cccc(C(F)(F)F)c3)C2)cc1O` (centres unmarked) was tested, and the “hERG current change (%, negative = inhibition) at 10uM” value was -62.2%.
With `Cc1ccc(C2CC(=O)C(C=NCCN3CCN(C(=S)Nc4ccccc4)CC3)=C(O)C2)cc1` (centres unmarked) the “hERG current change (%, negative = inhibition) at 10uM” value was -26.4%.
In the case of `Cc1ccc(OCC(=O)N(C)Cc2ccccc2)c([N+](=O)[O-])n1`, the “hERG current change (%, negative = inhibition) at 10uM” value is reported as 3.95%.
For `C/C(=N\NC(=O)CSc1nc2ccccc2s1)c1ccco1`, the “hERG current change (%, negative = inhibition) at 10uM” value was 0.0885%.
`CCCCCn1cnc2c(sc3nc4c(cc32)CSC(C)(C)C4)c1=O` was tested, and the “hERG current change (%, negative = inhibition) at 10uM” value was -14.5%.
With `CN(Cc1ccc(F)cc1)C(=O)c1cccc(NS(=O)(=O)c2ccccc2)c1` the “hERG current change (%, negative = inhibition) at 10uM” value was -13.4%.
With `CC(Sc1ccc(Cl)cc1)C(=O)Nc1ccc(S(=O)(=O)N2CCOCC2)cc1` (centres unmarked) the “hERG current change (%, negative = inhibition) at 10uM” value was -22.7%.
`CCC(C)N1C(=O)c2ccccc2C1C(=O)NC1CCCCCC1` (centres unmarked) was tested, and the “hERG current change (%, negative = inhibition) at 10uM” value was 4.45%.
For `CC(C)c1ccc(NC(=O)CN2C(=O)NC3(CCCC3)C2=O)cc1`, the “hERG current change (%, negative = inhibition) at 10uM” value was 5.63%.
With `Cc1ccc(S(=O)(=O)N(C)C)cc1NC(=O)COC(=O)CCC1CCCC1` the “hERG current change (%, negative = inhibition) at 10uM” value was -18.5%.
For `CCN(CC)CCNC(=O)c1ccc2c(c1)NC(=O)c1ccccc1S2`, the “hERG current change (%, negative = inhibition) at 10uM” value was -31.9%.
`Cc1cc(=O)n2nc(N3CCC(C(=O)NCc4ccc(Cl)cc4)CC3)sc2n1` was tested, and the “hERG current change (%, negative = inhibition) at 10uM” value was -70%.
In the case of `O=C(NC1CC1)C1=C[C@H](c2ccccc2)C[C@H](OCc2ccc(CO)cc2)O1`, the “hERG current change (%, negative = inhibition) at 10uM” value is reported as -19.9%.
In the case of `Br.O=C(CN1C2=NCCN2c2ccccc21)c1ccc(Br)cc1`, the “hERG current change (%, negative = inhibition) at 10uM” value is reported as -67.6%.
In the case of `Cc1ccc(-n2c(N)cc(=O)nc2SCC(=O)N2CCN(c3ccccc3)CC2)cc1`, the “hERG current change (%, negative = inhibition) at 10uM” value is reported as -0.877%.
With `O=C(NC1CCCN(Cc2ccc(Cl)cc2)C1)c1cccc(N2CCCC2=O)c1` (centres unmarked) the “hERG current change (%, negative = inhibition) at 10uM” value was -14.8%.
For `COC(=O)c1cc(NC(=O)CN(c2ccccc2OC)S(=O)(=O)c2ccccc2)ccc1Cl`, the “hERG current change (%, negative = inhibition) at 10uM” value was 1.44%.
In the case of `Cc1ccc(S(=O)(=O)N2CCN(C(=O)CCC(=O)NCc3ccc(F)cc3)CC2)cc1`, the “hERG current change (%, negative = inhibition) at 10uM” value is reported as -24%.
In the case of `COc1cccc(C2C3=C(Nc4[nH]n(-c5ccccc5)c(=O)c42)c2ccccc2C3=O)c1` (centres unmarked), the “hERG current change (%, negative = inhibition) at 10uM” value is reported as 9.64%.
For `Cc1ccc(CN2CCN(/N=C/c3cc(Br)cc(Br)c3O)CC2)cc1`, the “hERG current change (%, negative = inhibition) at 10uM” value was 5.09%.
With `CCCCC(=O)N1C/C=C\C(c2ccc(OC)cc2)N(Cc2ccc(F)cc2)C(=O)[C@H]1Cc1ccccc1` (some centres unmarked) the “hERG current change (%, negative = inhibition) at 10uM” value was 7.51%.
For `FC(F)(F)c1cccc(NCc2n[nH]c(=S)n2C2CCCCC2)c1`, the “hERG current change (%, negative = inhibition) at 10uM” value was 41.2%.
With `CCOc1ccc(C2=Nn3c(nnc3-c3ccc(OC)cc3)SC2)cc1` the “hERG current change (%, negative = inhibition) at 10uM” value was -16%.
In the case of `CC(C)CCNC(=O)CCn1nc(-c2ccc(Cl)cc2)ccc1=O`, the “hERG current change (%, negative = inhibition) at 10uM” value is reported as -54.6%.
`O=C(COc1ccc(Cl)cc1)NC1CC1` was tested, and the “hERG current change (%, negative = inhibition) at 10uM” value was 5.47%.
With `CCC(C)Sc1nc2c(c(=O)[nH]c(=O)n2C)n1Cc1ccc(Cl)cc1` (centres unmarked) the “hERG current change (%, negative = inhibition) at 10uM” value was 1.92%.
`OCC1(Cc2ccccc2)CCN(CCCC2CCCC2)CC1` was tested, and the “hERG current change (%, negative = inhibition) at 10uM” value was -76.8%.
For `Cl.N=c1sccn1CC(=O)Nc1cccc(Oc2ccccc2)c1`, the “hERG current change (%, negative = inhibition) at 10uM” value was -65.5%.
In the case of `COc1cc(CNC2CCCC2)c(Br)cc1OCc1ccccc1.Cl`, the “hERG current change (%, negative = inhibition) at 10uM” value is reported as -72.1%.
With `Br.CC(C)(C)C(=O)Cn1c(NCCO)nc2ccccc21` the “hERG current change (%, negative = inhibition) at 10uM” value was 5.72%.
With `COc1cccc(CNCCO)c1OCc1ccccc1Cl.Cl` the “hERG current change (%, negative = inhibition) at 10uM” value was -8.68%.
